# Source: PubChem BioAssay AID720518 (National Center for Advancing Translational Sciences (NCATS), 2013)
# Records with an inconclusive call do not appear. Entries that show only a call come without a potency. Calls of active or inactive are those of the source. Calls come from the whole dose curve.
# Test: qHTS for Inhibitors of Cell Surface uPA Generation: Wild-type Protective Antigen (WT-PrAg) Counterscreen for Cherry-picked Compounds
# Settings: cells, WT protective antigen toxicity counterscreen; series mostly up to 115 µM
row,SMILES,Potency
1,CCCNC(=O)COc1coc(CN2CCN(c3ccccc3OC)CC2)cc1=O,inactive
2,Cc1cc2[nH]c(=O)c(=O)[nH]c2cc1S(=O)(=O)NC1CCC(C)CC1 (stereo not drawn),inactive
3,Cc1cccc(C(=O)Nc2cc(=O)n(C)c(=O)n2C)c1,inactive
4,Cc1cccc(C(=O)NC2CCN(CC(=O)N3CCOCC3)CC2)c1,inactive
5,COC(/C=C/Nc1ccc(Cl)cc1)=C(C#N)C#N,inactive
6,COc1cc(C2NC(=O)NC(C)=C2C(=O)OCC2CCCCC2)ccc1O (stereo not drawn),inactive
7,CC(C)CNC(=O)COC(=O)CCC(=O)c1cccs1,inactive
8,C=CCOC(=O)C1=C(C)NC(C)=C(C(=O)OCC=C)C1c1cn(-c2ccccc2)nc1-c1ccco1,inactive
9,CC(=O)Nc1ccc(NC(=O)CCCCCN2C(=O)c3ccccc3C2=O)cc1,inactive
10,Cn1c(=O)n(CC(=O)O)c(=O)c2c1nc1n2CCCN1CCc1ccccc1,inactive
11,Cc1ccccc1C(=O)NCC(=O)Nc1ccc(C)c(S(=O)(=O)N2CCCCCC2)c1,inactive
12,COc1ccc2cc(CCNC(=O)c3ccc4c(c3)OCO4)c(=O)[nH]c2c1,inactive
13,COc1ccc(CNC(=O)C2(CC3CC(c4ccccc4)=NO3)CCNCC2)cc1 (stereo not drawn),inactive
14,O=C(Cc1ccc(Cl)cc1)NC(=S)Nc1ccccc1O,inactive
15,O=C(NCc1ccco1)/C(=C\c1cccs1)NC(=O)c1ccccc1,inactive
16,COc1cccc(NC(=O)CN(C)C(=O)c2csc3c2CCCC3)c1,inactive
17,COc1cc(NC(=O)CSc2nnc3ccc(-c4ccncc4)nn23)cc(OC)c1,inactive
18,CCOc1cc(C(=O)OCC(=O)c2cc(C)n(CC3CCCO3)c2C)ccc1OCC(=O)N1CCOCC1 (stereo not drawn),inactive
